Assay [1] is described as follows: Cytotoxicity counterscreen for NFkB agonists and antagonists (AID 624476).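 Also: cells exposed to compound for 48 hours.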 Also: potency is read from the fitted curve at half-maximal effect.
Assay [2] is described as follows: qHTS Assay for Identification of Small Molecule Agonists for NFkB Signaling Pathway. (AID 624478). Also: 0% is about no effect. In outline: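 NFkB-bla ME-180 cells carry a beta-lactamase reporter. They received compound plus TNF alpha at 10 pM final (its EC50) for 5 h at 37 C. Reporter activity was read as 460/530 nm emission ratio after 2 h LiveBLAzer substrate loading.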
Assay [3] in a line: qHTS Assay for Identification of Small Molecule Antagonists for NFkB Signaling Pathway. (AID 624479; calls by dose curve;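 also: pathway stimulated with TNF alpha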; also: potency is read from the fitted curve at half-maximal effect).
Assay [4] in a line: Cell Proliferation Assay against the TMD8 Cell Line (AID 651645).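 Also: cells exposed to compound for 48 h before reading.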 As to conditions: TMD8 DLBCL cell line proliferation/viability; at 46.1 µM (top of the series). In outline:
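Viability by CellTiter-Glo after 48 h compound exposure of 500 log-phase TMD8 cells per well (RPMI, 5% FBS). Percent activity scaled between DMSO (100%) and 9.2 uM final bortezomib (0%).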

Assay [5] can be described thus: Cell Proliferation Assay against the HBL1 Cell Line (AID 651646).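 Also: cells exposed to compound for 48 h before reading.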 As to conditions: HBL1 DLBCL cells; at 46.1 µM (top of the series). The method, boiled down: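 Luminescent ATP read-out (CellTiter-Glo) after 48 h compound exposure of HBL1 cells at 37 °C; percent activity was scaled between DMSO as 100% and 9.2 uM bortezomib (final) as 0%.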
Assay [6] in a line: Cell Proliferation Assay against the TMD8 Cell Line (Caspase readout at 16 hrs) (AID 651712). Also: potency is read from the fitted curve at half-maximal effect. In outline: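 Apoptotic response of TMD8 cells was judged from caspase 3/7 activation following a 16 hour compound incubation at 37 °C. Luminescent signal was converted to percent activity, with DMSO set as 0% and 9.2 uM final bortezomib as 100%.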
Assay [7] can be described thus: Cell Proliferation Assay against the TMD8 Cell Line (Caspase readout at 8 hrs) (AID 651713). Also: potency is read from the fitted curve at half-maximal effect. In outline:
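TMD8 cells in RPMI plus 5% FBS were treated with compound for 8 h at 37C. Caspase 3/7 activation was read by Caspase-Glo luminescence. Percent activity was scaled from DMSO (0%) to 9.2 uM bortezomib final (100%).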

Structures are written as SMILES. Records with an inconclusive call do not appear. The source made the active and inactive calls. Unless noted, calls follow the shape of the dose curve; as a rule, active = well fitted curve in the direction sought with a large enough effect; inconclusive = small, poorly fitted or top-dose-only effect, or another doubt; inactive = no such curve, though single readings can be large; an effect the other way counts as inactive or inconclusive.

On to `O=C(C=Cc1c(C(=O)O)[nH]c2cc(Cl)cc(Cl)c12)Nc1ccccc1`, for which the Potency entry in assay [1], in assay [3], in assay [6] and in assay [7] was “inactive” throughout. In addition, the molecule was classed as inactive in assay [2]. In assay [4], the viability (% of control) turned out to be 103%. Also, the viability, percent of control in assay [5] turned out to be 112%.

Take `C1Cc2[nH]nc(-c3nn[nH]n3)c2C1`: the Potency entry in assay [1], in assay [3], in assay [6] and in assay [7] was “inactive” in each case. The outcome in assay [2] was inactive. For the same molecule, the viability (% of control) in assay [4] is 103%. Further, in assay [5], the viability, percent of control came out at 91.7%.

With `CN(c1ncccc1CNc1nc(Nc2ccc3c(c2)CC(=O)N3)ncc1C(F)(F)F)S(C)(=O)=O`, the Potency in assay [1] was 10.5 µM (active); in assay [3] it was 1.49 µM (active); in assay [7], 8.33 µM (active). In assay [2], the outcome was inactive. Also, the viability (% of control) in assay [4] was -0.0421%. The viability, percent of control in assay [5] is 40.9%.

Regarding `CN1CC[C@@H](c2c(O)cc(O)c3c(=O)cc(-c4ccccc4Cl)oc23)[C@@H](O)C1`, the Potency was 0.132 µM (active) in assay [1], 0.0149 µM (active) in assay [3] and 0.0743 µM (active) in assay [7]. Also, the call in assay [2] was inactive. Further, the viability (% of control) in assay [4] is -0.0054%. In assay [5], the viability, percent of control is 41.8%.

On to `O=C(C=Cc1cccnc1)NCCCCC1CCN(C(=O)c2ccccc2)CC1`, for which the Potency result in assay [1], in assay [3], in assay [6] and in assay [7] was “inactive” throughout. For the same molecule, the outcome in assay [2] was inactive. Moreover, the viability (% of control) in assay [4] worked out at 7.31%. Also, the viability, percent of control in assay [5] stood at 53.4%.

For the molecule `C[C@@H]1CN(CC(=O)Nc2ccc3c(c2)Cc2cccc(-c4cc(=O)cc(N5CCOCC5)o4)c2S3)C[C@H](C)O1`, the Potency result in assay [1] and in assay [3] was “inactive” in each case. Also, the outcome in assay [2] was inactive. Besides, in assay [4], the viability (% of control) was determined as 26.2%. For the same molecule, the viability, percent of control in assay [5] was found to be 56.7%. Further, the Potency in assay [7] is 23.5 µM (active).

Consider `CC(C)c1ccccc1Cc1cc(C(=O)Nc2ccc(S(=O)(=O)c3ccccc3C(C)(C)C)cc2)c(O)c(O)c1O`, for which the values for the Potency in assay [1], in assay [3] and in assay [6] were 14.8 µM (active), 13.3 µM (active) and 6.62 µM (active), respectively. In assay [2], the molecule was classed as inactive. Also, in assay [4], the viability (% of control) is 9.33%. In addition, the viability, percent of control in assay [5] was determined as 21.6%.

For `Nc1ccccc1NC(=O)c1ccc(CNC(=O)OCc2cccnc2)cc1`, the Potency result in assay [1], in assay [3] and in assay [7] was “inactive” each time. Further, the molecule was called inactive in assay [2]. Moreover, the viability (% of control) in assay [4] was 4.84%. Besides, the viability, percent of control in assay [5] worked out at 4.18%.

`CN1CCC(CNc2ccc3ncc(-c4cccc(OC(F)(F)F)c4)n3n2)CC1`: the Potency in assay [1] is 26.4 µM (active); in assay [3] it was 23.7 µM (active); in assay [7] it was 23.5 µM (active). In addition, the result in assay [2] was inactive. The viability (% of control) in assay [4] was found to be 4.73%. In addition, the viability, percent of control in assay [5] turned out to be 3.91%.

`COc1cccc2nc(-c3cccs3)nc(NN3C(=O)C=C(C)C3=O)c12`: in assay [1], the Potency entry is “inactive”. Moreover, in assay [2], the call was inactive. The Potency in assay [3] was 0.841 µM (active); in assay [7], 0.166 µM (active). Also, the viability (% of control) in assay [4] stood at 3.01%. Further, in assay [5], the viability, percent of control was found to be 3.09%.

Consider `N#Cc1c(O)c2c(-c3ccc(-c4ccccc4O)cc3)csc2[nH]c1=O`, for which the Potency result in assay [1], in assay [3], in assay [6] and in assay [7] was “inactive” in each case. Further, the result in assay [2] was inactive. In addition, the viability (% of control) in assay [4] was found to be 112%. Moreover, the viability, percent of control in assay [5] worked out at 114%.

With `CC(C)c1ccc(Cn2ccc3c4c(N)nc(NC5CC5)nc4ccc32)cc1`, the results for the Potency in assay [1], in assay [3] and in assay [7] were 9.35 µM (active), 16.8 µM (active) and 6.62 µM (active), respectively. Also, the molecule was called inactive in assay [2]. In addition, the viability (% of control) in assay [4] stood at 1.25%. Also, the viability, percent of control in assay [5] came to 1.62%.

As for `CC(C)[C@H](C(=O)Nc1ccc(C(=O)NO)cc1)c1ccccc1`, the Potency was 18.7 µM (active) in assay [1] and 0.166 µM (active) in assay [6]. Further, in assay [2], the molecule was classed as inactive. In addition, the Potency entry in assay [3] was “inactive”. Besides, the viability (% of control) in assay [4] came to 0.267%. Besides, in assay [5], the viability, percent of control came to 0.0861%.

Regarding `Nc1cc(C(F)(F)F)c(-c2cc(N3CCOCC3)nc(N3CCOCC3)n2)cn1`, the Potency was 0.935 µM (active) in assay [1], 2.09 µM (active) in assay [6] and 20.9 µM (active) in assay [7]. Further, in assay [2], the outcome was inactive. In assay [3], the Potency result was “inactive”. Further, the viability (% of control) in assay [4] was 3.22%. For the same molecule, the viability, percent of control in assay [5] is 16.8%.

`CC(=O)OCCN1C(=O)c2c(C)nc3ccc(S(=O)(=O)N4CCOCC4)cc3c2C1=O`: the Potency entry in assay [1], in assay [3], in assay [6] and in assay [7] was “inactive” in each case. For the same molecule, in assay [2], the outcome was inactive. The viability (% of control) in assay [4] was determined as 94.5%. For the same molecule, in assay [5], the viability, percent of control was 105%.

Take `CCN1CCN(Cc2ccc(-c3cc4c(N[C@H](C)c5ccccc5)ncnc4[nH]3)cc2)CC1`: the Potency in assay [1] was 33.2 µM (active); in assay [3], 16.8 µM (active); in assay [6] it was 16.6 µM (active). For the same molecule, in assay [2], the molecule was called inactive. Besides, in assay [4], the viability (% of control) amounted to 1.56%. Moreover, in assay [5], the viability, percent of control is 1.9%.

Consider `COc1ccc2c(c1)CC[C@@H](CN(C)CC(=O)O)[C@H]2c1ccccc1`, for which the Potency entry in assay [1], in assay [3], in assay [6] and in assay [7] was “inactive” throughout. Further, the result in assay [2] was inactive. The viability (% of control) in assay [4] was found to be 118%. In addition, in assay [5], the viability, percent of control was found to be 98.5%.

As to `Cn1c2cc(S(C)=O)sc2c2cnn(Cc3cccc(N)c3)c(=O)c21` (stereo not drawn), the Potency entry in assay [1], in assay [6] and in assay [7] was “inactive” in each case. Also, in assay [2], the call was inactive. Besides, the Potency in assay [3] is 16.8 µM (active). Besides, the viability (% of control) in assay [4] came out at 110%. For the same molecule, the viability, percent of control in assay [5] turned out to be 93.3%.

As to `C#Cc1cccc(Nc2ncnc3cc(OC)c(OCCCCCCC(=O)NO)cc23)c1`, the Potency in assay [1] is 2.64 µM (active); in assay [3], 16.8 µM (active); in assay [6] it was 0.148 µM (active). Moreover, the outcome in assay [2] was inactive. Moreover, in assay [4], the viability (% of control) was -0.46%. Moreover, the viability, percent of control in assay [5] amounted to 1.91%.

Turning to `CC(C)(C)c1cnc(CSc2cnc(NC(=O)C3CCNCC3)s2)o1`, the results for the Potency in assay [1], in assay [3] and in assay [7] were 0.166 µM (active), 0.0473 µM (active) and 0.0935 µM (active), respectively. Moreover, the result in assay [2] was inactive. Also, the viability (% of control) in assay [4] was 3.42%. Besides, the viability, percent of control in assay [5] came out at 36.4%.

These data come from PubChem BioAssay (NCATS).
